The source made the active and inactive calls.
Legend:
Albumin (Bos taurus) = Albumin (Bos taurus) (UniProt P02769); assay: compounds binding labelled BSA control protein – biochemical, small-molecule microarray, Alexa647 label, 635/667 nm fluorescence, artefact control for SMM control protein annotation, profiling panel (AID 1118); conditions: BSA-A647 binding, fluorescence 635 nm, higher = more signal;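 further: score merges 667 nm emission intensity and signal-to-noise per printed compound spot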
Albumin (Bos taurus), sequence (P02769 whole entry, looked up): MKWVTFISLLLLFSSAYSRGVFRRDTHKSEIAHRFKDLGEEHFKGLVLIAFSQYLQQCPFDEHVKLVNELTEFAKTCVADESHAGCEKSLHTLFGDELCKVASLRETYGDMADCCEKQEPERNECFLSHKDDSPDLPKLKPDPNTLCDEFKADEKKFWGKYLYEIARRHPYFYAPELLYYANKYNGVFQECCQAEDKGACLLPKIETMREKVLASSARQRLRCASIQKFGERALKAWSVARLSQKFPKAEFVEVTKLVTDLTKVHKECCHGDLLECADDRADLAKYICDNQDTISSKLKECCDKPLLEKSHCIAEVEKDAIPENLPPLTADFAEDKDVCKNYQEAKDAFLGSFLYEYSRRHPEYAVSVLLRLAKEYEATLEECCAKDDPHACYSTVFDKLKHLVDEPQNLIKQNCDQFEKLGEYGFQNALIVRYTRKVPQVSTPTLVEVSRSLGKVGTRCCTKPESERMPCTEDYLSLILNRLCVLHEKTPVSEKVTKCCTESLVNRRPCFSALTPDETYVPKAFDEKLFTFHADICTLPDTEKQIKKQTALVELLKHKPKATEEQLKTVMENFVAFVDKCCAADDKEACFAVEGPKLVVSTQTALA

[1] = probe aXIP binding to arrayed compounds – biochemical, NeuroSMM set, 635/667 nm fluorescence, primary screen (AID 1119); conditions: small-molecule microarray, higher = more signal, called active from +8 up or from −8 down;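 further: probe is the protein aXip251-270 applied at 1 µg/mL to compound-printed slides; binding of probe to printed compounds measured as 667 nm fluorescence plus signal to noise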
[2] = probe aNOTCH3 binding on compound microarray – biochemical, small-molecule microarray, 635/667 nm fluorescence, primary screen (AID 1120); conditions: higher = more signal;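 further: probe is a biotin-tagged antibody raised against NOTCH3 rather than NOTCH3 protein; score merges spot fluorescence near 667 nm with spot signal to noise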
[3] = probe aNOTCH2 binding on compound microarray – biochemical, small-molecule microarray, 635/667 nm fluorescence, primary screen (AID 1121); conditions: higher = more signal;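 further: score merges feature fluorescence read at 667 nm with its signal to noise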
[4] = target: Carbonic anhydrase 2 (Homo sapiens) (UniProt P00918); assay: compounds binding carbonic anhydrase 2 – biochemical, small-molecule microarray, Alexa647-labelled CAII, profiling panel (AID 1122); conditions: CAII-A647 binding fluorescence, higher = more signal
[5] = COS7 lysate on small-molecule microarray, probe aHis, 635 nm (AID 1123); conditions: COS7 cell lysate, fluorescence, higher = more signal;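 further: z-score combines 667nm fluorescence intensity with signal-to-noise per printed compound spot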
[6] = probe aLAP1 signal on lysate-treated microarray – cell lysate, small-molecule microarray, COS7 lysate, primary screen (AID 1124); conditions: probe aLAP1, fluorescence, higher = more signal;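 further: lysate comes from COS7 cells expressing LAP1 and is applied at 0.3 µg/mL; score merges spot fluorescence near 667 nm with signal-to-noise over triplicate slides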
Sam68 (KHDRBS1) = assay: compounds binding KHDRBS1 protein – biochemical, small-molecule microarray, 635 nm fluorescence, primary screen (AID 1125); conditions: higher = more signal;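 further: score merges 667 nm channel intensity with signal to noise over triplicate slides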
[7] = tested on: Chordin-like protein 2 (CHRDL2); assay: compounds binding chordin-like 2 – biochemical, small-molecule microarray, 635 nm fluorescence, primary screen (AID 1126); conditions: fluorescence 635 nm, higher = more signal;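 further: printed compound slides probed with Chrdl2 protein at 4 µg/mL for 1 h at 4 C; score merges 667 nm emission intensity with signal to noise over three replicate slides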
[8] = target: Concanavalin-A (Canavalia ensiformis) (UniProt P02866); assay: compounds binding concanavalin A lectin – biochemical, small-molecule microarray, Alexa647 label, 635 nm, artefact control for SMM control protein annotation, primary screen (AID 1127); conditions: ConA-A647 binding fluorescence, higher = more signal;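 further: z combines 667 nm emission intensity with signal-to-noise across three replicate slides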
Concanavalin-A (Canavalia ensiformis), sequence (P02866 whole entry, looked up): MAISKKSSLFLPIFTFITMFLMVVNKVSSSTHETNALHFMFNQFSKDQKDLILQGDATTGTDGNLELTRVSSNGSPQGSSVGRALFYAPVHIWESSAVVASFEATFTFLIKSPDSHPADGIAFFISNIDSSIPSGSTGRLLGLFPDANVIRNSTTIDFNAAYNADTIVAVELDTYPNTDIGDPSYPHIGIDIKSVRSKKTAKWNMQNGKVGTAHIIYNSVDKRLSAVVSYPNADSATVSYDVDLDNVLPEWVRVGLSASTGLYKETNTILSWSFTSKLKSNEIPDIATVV

[9] = compounds binding Alexa647 anti-His antibody – biochemical, small-molecule microarray, 635 nm fluorescence, artefact control for SMM control protein annotation, primary screen (AID 1128); conditions: higher = more signal;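 further: score merges feature fluorescence with signal-to-noise for each printed compound spot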
[10] = tested on: Human papillomavirus type 1a E7 protein (residues 1-88); assay: HPV1a E7 small-molecule binders, primary screen, biochemical, small-molecule microarray, residues 1-88, 635 nm (AID 1129); conditions: small-molecule microarray binding, fluorescence 635 nm; higher = more signal
[11] = target: Focal adhesion kinase 1 (Homo sapiens) (UniProt Q05397); assay: PTK2 protein binding on printed compound slides – biochemical, small-molecule microarray, 635/667 nm fluorescence, BSA, DTT, primary screen (AID 1130); conditions: 635 nm fluorescence, higher = more signal;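 further: composite of spot emission at 667 nm and signal to noise over triplicate slides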
Focal adhesion kinase 1 (Homo sapiens), sequence (Q05397 whole entry, looked up): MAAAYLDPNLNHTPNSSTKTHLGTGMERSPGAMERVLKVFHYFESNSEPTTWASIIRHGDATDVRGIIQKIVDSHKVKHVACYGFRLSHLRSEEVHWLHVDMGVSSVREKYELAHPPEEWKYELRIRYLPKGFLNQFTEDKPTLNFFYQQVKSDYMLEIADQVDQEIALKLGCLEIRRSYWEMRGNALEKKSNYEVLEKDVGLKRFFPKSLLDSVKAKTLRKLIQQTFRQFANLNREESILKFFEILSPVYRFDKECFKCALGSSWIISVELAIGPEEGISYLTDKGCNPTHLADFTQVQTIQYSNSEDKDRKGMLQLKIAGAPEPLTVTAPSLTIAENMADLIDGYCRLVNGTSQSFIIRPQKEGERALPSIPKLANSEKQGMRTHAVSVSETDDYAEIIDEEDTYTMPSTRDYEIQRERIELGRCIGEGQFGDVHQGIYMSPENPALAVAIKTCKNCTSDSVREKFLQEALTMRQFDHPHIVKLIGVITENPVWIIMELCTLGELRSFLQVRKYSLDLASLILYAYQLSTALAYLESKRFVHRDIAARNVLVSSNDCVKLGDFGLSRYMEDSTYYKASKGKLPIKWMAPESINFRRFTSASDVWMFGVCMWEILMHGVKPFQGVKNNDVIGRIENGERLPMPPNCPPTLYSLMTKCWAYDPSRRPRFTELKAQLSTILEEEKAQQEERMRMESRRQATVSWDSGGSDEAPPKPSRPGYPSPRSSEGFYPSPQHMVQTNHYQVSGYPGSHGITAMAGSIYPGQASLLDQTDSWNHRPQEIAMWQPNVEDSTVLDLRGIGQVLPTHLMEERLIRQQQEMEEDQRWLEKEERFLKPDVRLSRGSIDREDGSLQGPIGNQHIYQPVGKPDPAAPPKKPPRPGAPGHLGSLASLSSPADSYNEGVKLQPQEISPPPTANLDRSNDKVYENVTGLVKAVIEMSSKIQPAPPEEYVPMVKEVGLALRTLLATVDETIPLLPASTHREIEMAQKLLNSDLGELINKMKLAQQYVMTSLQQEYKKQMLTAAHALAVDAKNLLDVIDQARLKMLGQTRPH

[12] = tested on: Fibrinogen (Alexa647-labelled); assay: Alexa647-fibrinogen binding to printed small molecules – biochemical, small-molecule microarray, 635/667 nm fluorescence, artefact control for SMM control-protein annotation, profiling panel (AID 1131); conditions: fibrinogen-A647 binding fluorescence, higher = more signal;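 further: z-score merges 667 nm fluorescence with per-spot signal-to-noise over triplicate slides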
[13] = target: Follistatin (Homo sapiens) (UniProt P19883); assay: FST protein binding to printed compounds – biochemical, small-molecule microarray, 635/667 nm fluorescence, primary screen (AID 1132); conditions: 635 nm fluorescence, higher = more signal
Follistatin (Homo sapiens), sequence (P19883 whole entry, looked up): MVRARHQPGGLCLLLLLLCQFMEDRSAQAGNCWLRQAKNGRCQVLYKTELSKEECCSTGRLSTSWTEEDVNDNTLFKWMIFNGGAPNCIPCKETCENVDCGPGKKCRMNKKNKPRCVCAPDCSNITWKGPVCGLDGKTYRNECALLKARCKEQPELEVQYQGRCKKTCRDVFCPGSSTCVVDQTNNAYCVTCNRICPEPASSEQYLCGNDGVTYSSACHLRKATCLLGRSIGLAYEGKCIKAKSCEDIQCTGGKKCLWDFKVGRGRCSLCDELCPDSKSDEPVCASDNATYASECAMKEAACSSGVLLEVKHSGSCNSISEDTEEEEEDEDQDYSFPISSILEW

[14] = target: Fibroblast growth factor 2 (Homo sapiens) (UniProt P09038); assay: basic fibroblast growth factor binding to printed compounds – biochemical, small-molecule microarray, 635/667 nm fluorescence, primary screen (AID 1133); conditions: FGF2, fluorescence 635/667, higher = more signal
Fibroblast growth factor 2 (Homo sapiens), sequence (P09038 whole entry, looked up): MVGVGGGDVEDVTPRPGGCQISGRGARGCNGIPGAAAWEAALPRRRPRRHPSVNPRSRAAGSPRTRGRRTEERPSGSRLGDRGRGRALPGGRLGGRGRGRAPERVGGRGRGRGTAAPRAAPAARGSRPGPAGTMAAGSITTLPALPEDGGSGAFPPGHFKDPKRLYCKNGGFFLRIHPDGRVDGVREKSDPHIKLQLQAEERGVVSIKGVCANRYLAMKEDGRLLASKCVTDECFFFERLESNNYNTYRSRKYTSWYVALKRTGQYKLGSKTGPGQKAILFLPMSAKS

[15] = JC-1 mitochondrial potential readout, lung cancer cells – cell-based, A549, JC-1 fluorescence, basal, 24 h, 100 nL, profiling panel (AID 1138); conditions: higher = more signal;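 further: A549 lung adenocarcinoma cells under basal conditions with no added stimulus; test concentration not given here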
Lefty1 = Lefty1 protein binding to printed compounds – biochemical, small-molecule microarray, 635/667 nm fluorescence, primary screen (AID 1139); conditions: fluorescence 635/667, higher = more signal
[16] = tested on: wheat germ agglutinin (Triticum aestivum), Alexa647-labelled; assay: Alexa647-WGA lectin binding to printed small molecules – biochemical, small-molecule microarray, 635/667 nm fluorescence, artefact control for SMM control-protein annotation, profiling panel (AID 1140); conditions: WGA-A647 binding, 635 nm fluorescence, higher = more signal;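 further: score merges 667 nm feature emission with signal to noise over triplicate slides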
[17] = target: Luciferin 4-monooxygenase (Photinus pyralis) (UniProt P08659); assay: inhibition of purified Photinus pyralis luciferase – biochemical, luminescence, purified enzyme, 2006 set, primary screen (AID 1141); conditions: purified firefly luciferase, SteadyGlo luminescence, 30 min; higher = more signal, called active from +8 up or from −8 down;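 further: cell-free assay with purified firefly luciferase at 100 ng per well in PBS; test concentration not given here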
Luciferin 4-monooxygenase (Photinus pyralis), sequence (P08659 whole entry, looked up): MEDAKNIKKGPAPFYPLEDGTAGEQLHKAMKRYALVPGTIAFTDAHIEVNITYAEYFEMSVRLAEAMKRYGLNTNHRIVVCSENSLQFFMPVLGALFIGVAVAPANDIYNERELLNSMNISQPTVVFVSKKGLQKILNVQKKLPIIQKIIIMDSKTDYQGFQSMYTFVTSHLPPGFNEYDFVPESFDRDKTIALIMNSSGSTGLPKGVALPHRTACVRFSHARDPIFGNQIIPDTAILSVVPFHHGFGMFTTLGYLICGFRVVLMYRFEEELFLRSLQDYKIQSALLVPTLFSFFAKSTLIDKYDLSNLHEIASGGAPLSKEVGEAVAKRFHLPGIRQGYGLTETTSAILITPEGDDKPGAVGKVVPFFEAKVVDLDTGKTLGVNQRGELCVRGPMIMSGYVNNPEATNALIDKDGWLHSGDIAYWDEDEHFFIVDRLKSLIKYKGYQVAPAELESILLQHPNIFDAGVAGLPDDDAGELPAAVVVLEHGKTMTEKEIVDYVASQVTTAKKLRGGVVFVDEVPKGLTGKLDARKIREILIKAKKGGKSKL

Row | SMILES | composite z-score (Albumin (Bos taurus)) | composite Z-score [1] | composite z-score [2] | composite z-score [3] | composite z-score [4] | composite z-score [5] | composite z-score [6] | composite z-score (Sam68 (KHDRBS1)) | composite z-score [7] | composite z-score [8] | composite z-score [9] | composite z-score [10] | composite z-score [11] | composite z-score [12] | composite z-score [13] | composite z-score [14] | z-score [15] | composite z-score (Lefty1) | composite z-score [16] | z-score [17]
1 | NCCCCCCNC(=O)[C@@H]1C[C@@H]2C(=O)N3CCC[C@H]3C(=O)N2[C@@H]1c1cccc(OCCO)c1 | 0.81 | 2.71 (inactive) | 0.113 | -0.15 | 0.709 | 0.729 | 1.02 | 0.462 | 1.16 | 1.14 | 2.14 | 0.894 | 0.0676 | 0.882 | 0.832 | 1.16 | -0.383 | 1.24 | 0.938 | -0.268 (inactive)
2 | O=C1c2ccccc2[C@@]2(Cc3ccccc3N(Cc3ccccc3)C2=O)[C@H](c2ccc(CO)cc2)N1Cc1ccccc1Cl | 0.705 | 0.0507 (inactive) | -0.279 | -0.171 | -0.391 | -0.222 | 0.147 | -0.633 | -0.688 | -0.709 | -0.743 | -1.14 | -0.0858 | -1.2 | -0.465 | -0.395 | -0.00887 | -0.0772 | -0.45 | 1.3 (inactive)
3 | CC(C)(C)N1CC=CC23O[C@@H]4C=CCCOC(=O)C4[C@H]2C(=O)N(CCCCCCO)[C@@H]3C1=O (stereo not given in full) | -0.188 | -0.192 (inactive) | -0.0716 | -0.124 | 0.834 | -0.0431 | 0.0582 | 0.28 | -1.29 | -0.202 | 0.129 | 0.11 | -0.385 | -0.959 | -0.327 | -1.16 | 0.223 | -0.0747 | -1.2 | -0.876 (inactive)
4 | CCCCC(O)C1C=CC2C(=O)N(c3ccccc3)C(=O)C2N1Nc1ccc([N+](=O)[O-])cc1 (stereo not given) | 0.894 | 0.312 (inactive) | 0.27 | -0.148 | 0.583 | 2.61 | 0.738 | 1.3 | -0.0818 | 1.02 | 0.709 | 1.24 | 1.16 | 0.992 | 0.825 | -0.458 | -0.52 | 0.264 | 0.68 | 1.89 (inactive)
5 | COCCn1c(C(=O)N(C)C)cc2c1C[C@H]1CN(C(=O)c3ccccc3)[C@@](Cc3ccc(OC)cc3)(C(=O)OC)[C@@H]21 | 0.507 | -0.0775 (inactive) | 0.32 | 0.0323 | 0.659 | 2.94 | 0.294 | 0.914 | -0.545 | 0.732 | 1.59 | 1.04 | 0.585 | 0.837 | 0.571 | -0.226 | 1.66 | -0.201 | 0.94 | 0.75 (inactive)
6 | O=C1O[C@H](c2ccccc2)[C@H](c2ccccc2)N2[C@H]1[C@@H](C(=O)N1CCN(c3ncccn3)CC1)[C@]1(C(=O)Nc3ccc(C#CCCO)cc31)[C@H]2c1ccc(O)cc1 | 0.627 | -0.777 (inactive) | 0.171 | -0.11 | 0.413 | 1.88 | 0.608 | 0.574 | 0.0231 | 1.01 | 0.144 | 0.762 | 1.38 | 0.888 | 0.809 | 0.115 | -0.683 | 0.186 | 0.766 | -0.538 (inactive)
7 | C=CCOC(=O)[C@H]1[C@@H]2C(=O)O[C@@H](c3ccccc3)[C@@H](c3ccccc3)N2[C@@H](c2ccc(OCCOC(=O)[C@@H]3C[C@@H]4C(=O)N[C@@H](CCCCNC(C)=O)C(=O)N4[C@@H]3c3cccc(OCCO)c3)cc2)[C@]12C(=O)Nc1ccccc12 | -0.623 | 1.36 (inactive) | 0.116 | -0.0704 | 0.501 | 2.07 | 0.352 | 1.29 | 0.751 | 1.2 | 2.81 | 1.19 | 0.838 | 0.276 | 1.25 | 1.53 | -0.0996 | 0.581 | -0.185 | -0.878 (inactive)
8 | CCCC=C(CCC)[C@@H](NC(=O)OCC(C)C)c1ccc(C(=O)OC)cc1 | -0.0782 | -0.773 (inactive) | -0.0328 | -0.15 | 0.133 | 0.141 | 0.35 | 0.687 | 0.436 | 0.256 | 0.403 | 0.717 | 1.16 | 0.441 | -0.133 | 0.462 | 0.744 | 0.704 | 0.0477 | 2.34 (inactive)
9 | CCOc1cc(C(O)C2C=CC3C(=O)N(c4ccccc4)C(=O)C3N2Nc2ccccc2F)ccc1O (stereo not given) | 0.799 | -0.209 (inactive) | 0.533 | 0.433 | 0.826 | 2.75 | 0.0411 | 0.339 | 0.0988 | 0.666 | 0.532 | 0.316 | -0.0063 | -0.428 | 0.106 | -0.107 | -0.638 | -0.541 | 0.886 | -1.38 (inactive)
10 | NC(=O)NCC#Cc1ccc2c(c1)[C@]1(C(=O)N2)[C@H](c2ccc(OCCO)cc2)N2[C@H](c3ccccc3)[C@H](c3ccccc3)OC(=O)[C@H]2[C@@H]1C(=O)NC[C@H](O)c1ccccc1 | 0.335 | 0.691 (inactive) | 0.0237 | -0.147 | 0.428 | 0.485 | -0.146 | -0.449 | 0.0046 | 1.03 | -0.454 | 0.542 | 0.115 | 0.879 | 1.25 | -0.0515 | -1.08 | 0.395 | 0.259 | 0.409 (inactive)
11 | N#Cc1ccc(NN2C(C(O)C3CC=CCC3)C=CC3C(=O)N(c4ccccc4)C(=O)C32)cc1 (stereo not given) | 1.03 | -0.098 (inactive) | 0.106 | -0.0037 | 0.486 | 3.13 | 0.452 | 1.32 | 0.0572 | 1.14 | 0.118 | 1.28 | 0.534 | 1.02 | 0.46 | 1.05 | 0.0165 | 0.361 | 1.36 | -0.852 (inactive)
12 | COCCCNC(=O)[C@@H]1c2ccccc2C(=O)N(Cc2ccc(OC(F)(F)F)cc2)[C@H]1c1ccc(CO)cc1 | 0.348 | -0.274 (inactive) | -0.0074 | -0.174 | 0.529 | 1.22 | 1.28 | 0.859 | 0.286 | 0.874 | 1.54 | 1.11 | 1.79 | 0.654 | 1.14 | 0.722 | 2.03 | 0.541 | 0.316 | -0.0459 (inactive)
13 | C=CCC(OC(C)=O)[C@@H]1[C@@H](N(Cc2ccc(-c3cccc(C(F)(F)F)c3)o2)C(=O)c2ccc(-c3ccccc3)cc2)c2cc(OCCCO)ccc2N1C(=O)c1ccc2ccccc2c1 (stereo not given in full) | -0.192 | -0.0127 (inactive) | 0.0445 | -0.0707 | 0.323 | 0.234 | -0.376 | -0.689 | 0.0823 | -0.654 | -0.191 | -0.06 | 0.0473 | -0.0951 | 1.02 | 0.23 | 0.413 | 1.17 | 0.0415 | 0.85 (inactive)
14 | COC(=O)[C@@]1(Cc2ccc(OC)cc2)[C@H]2c3cc(C(=O)N4CCCC4)n(Cc4c(CO)[nH]cc(C)c4=O)c3C[C@H]2CN1C(=O)c1ccccc1 | 1.01 | -0.438 (inactive) | 0.0296 | 0.257 | 0.751 | 3.24 | 1.32 | 0.332 | -0.184 | 0.393 | 1 | 1.24 | 0.502 | 0.91 | -0.116 | -0.0376 | 0.534 | -0.116 | 0.723 | 0.835 (inactive)
